APP 5UTR inh: inhibitors of APP translation via 5'UTR reporter, primary screen, APP 5'UTR luciferase, SH-SY5Y cells | SH-SY5Y APP 5'UTR-luciferase reporter, luminescence | inhibition, % at 2 µM | hit rate 0.82% among 190,000 | AID 1285, 2008;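 active = inhibition above a set limit, derived from the sample mean plus 3 SD, cut at about 45% in these data; inconclusive = one replicate passes the limit while the other fails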
Ba/F3 V617F tox: reduced viability of JAK2V617F-dependent Ba/F3 cells, primary screen, JAK2V617F inhibitor project, cell-based, Ba/F3 EpoR-JAK2V617F, luminescence; ATP luminescence; inhibition, % at 5.6 µM; hit rate 1.1% among 220,000; AID 1446, 2008;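 active = inhibition above the campaign mean plus 3 SD over all tested compounds, cut at about 24% in these data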;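 also: cytokine-independent growth of Ba/F3 cells driven by EpoR plus mutant JAK2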
BaF3 parental: parental Ba/F3 cell viability inhibition, counter-screen for JAK2V617F inhibitor project, murine pro-B, CellTiter-Glo luminescence; inhibition, % at 5.6 µM; AID 1486, 2009; hit rate 1.1% among 220,000; CellTiter-Glo ATP luminescence;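 active = inhibition above a per-campaign cutoff, the mean inhibition of all tested compounds plus 3 SD, cut at about 27% in these data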
aSyn 5UTR inh: MLPCN primary screen, SNCA 5' untranslated region. alpha-synuclein 5'UTR reporter, inhibitor activity. inhibition, % (tested at 7.5 µM). hit rate 0.82% among 300,000. AID 1813, 2009; in the data active = inhibition above about 60%; inconclusive = no clear call, values can overlap the other calls;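 also: H4 neuroglioblastoma cells stably carrying SNCA 5'UTR luciferase fusion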
IEC-6 tox: cytotoxicity in IEC-6 intestinal epithelial cells, primary screen, cytotoxicity control for KLF5 inhibitor project, cell-based, luminescence; inhibition, % at 5 µM; hit rate 0.78% among 290,000; IEC-6 cytotoxicity, luminescence viability; in the data active = inhibition above about 22%
KLF5 inh: KLF5 expression inhibitors, primary screen, DLD-1 cells, luminescence; DLD-1 KLF5 promoter-luciferase reporter; inhibition, % at 5 µM; hit rate 0.23% among 290,000;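 active = inhibition above a per-plate limit of that plate's mean compound inhibition plus 3 SD, cut at about 60% in these data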;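 also: higher means less KLF5 promoter-driven luciferase light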
Hits are given with their value; . = inactive; ? = inconclusive; / = not tested or not shown. This is a sample that favours compounds with a hit; in the whole collection about 2.2% have one here.

SMILES	APP 5UTR inh	Ba/F3 V617F tox	BaF3 parental	aSyn 5UTR inh	IEC-6 tox	KLF5 inh
O=C(CSc1nnc(Cn2nnc3ccccc32)o1)N(Cc1ccc(F)cc1)c1ccccc1	.	.	41	.	.	.
Cc1ccc(S(=O)(=O)N2CCCC2)cc1C(=O)NCCN1CCOCC1	/	/	/	.	.	.
Cc1ccc2c(C)nc(NC3=NCN(C(C)C)CN3)nc2c1	.	.	31	/	.	.
Fc1ccccc1/C=C/c1ccc2ccccc2n1	.	.	.	.	.	.
CCOC(=O)Cn1c(=O)c(-c2cc(Br)ccc2N)nc2ccccc21	/	47	88	.	.	.
Cc1ccc(C(=O)NC(=S)/C=C2\N(C)c3ccccc3C2(C)C)cc1	.	.	36	.	.	.
C=CCOc1c(Br)cc(/C=N/Nc2ccc(C(=O)O)cc2)cc1OCC	.	.	.	.	39	.
Cc1cc(C)nc(NC(=O)c2ccc(COc3ccccc3Cl)cc2)c1	.	62	71	.	.	.
CC(C)c1cc(C(C)C)c(S(=O)(=O)N2c3ccccc3[C@]3(Br)C[C@H]4C(=O)N[C@@H](Cc5ccccc5)C(=O)N4[C@H]23)c(C(C)C)c1	/	/	/	65	/	/
O=C1NCCCC1C(=O)N1CCN(C(c2ccccc2)c2ccccc2)CC1 (centres undefined)	50	.	.	.	.	.
COc1cccc(NC(=O)Nc2nc(SC)ns2)c1	/	/	/	.	.	.
CC(=O)c1cccc(NC(=O)C(C)OC(=O)Cc2n[nH]c(=O)c3ccccc23)c1 (centres undefined)	/	/	/	.	.	.
COc1ccccc1NS(=O)(=O)c1cccc(C(=O)OCC(=O)NC2CC2)c1	/	/	/	.	/	/
COC(=O)c1cnn(-c2cc(Oc3ccccc3)ncn2)c1N	.	.	.	.	.	.
COc1ccc(/C=C2\SC(=O)N(CCC(=O)Nc3ccccc3)C2=O)cc1OC	.	.	.	82	.	.
CC(=O)c1sc2nsc(SCCN3CCCC3)c2c1N	/	.	.	.	.	.
c1ccc(Sc2ccccc2CN2CCCC2)cc1	/	/	/	85	/	/
CCc1ccc2c(c1)[C@H]1OCC[C@H]1[C@@H](c1cccs1)N2	65.4	.	40.8	.	.	.
CSCC[C@H](N)C(=O)N1CCC(C(=O)N[C@H](C)C(=O)NC(C)c2ccccc2)CC1 (some centres undefined)	/	/	/	.	.	.
COc1ccc(Br)cc1CNC(=O)C1CCN(C(=O)N(C)C)CC1	.	.	.	78	.	.
c1ccc(CN2CCC(Nc3nc(-c4cccs4)nc4ccccc34)CC2)cc1	.	.	.	62	.	.
CCN(CC(=O)Nc1c(F)cccc1F)C(=O)/C=C/c1ccc(S(=O)(=O)N2CCCCCC2)cc1	/	/	/	78	/	/
Cc1cc2sc3ccc(C#CC4(O)CCCCC4)cc3c(=O)c2cc1C	/	/	/	102	/	/
CCN1C/C(=C/c2cccc([N+](=O)[O-])c2)C(=O)/C(=C/c2cccc([N+](=O)[O-])c2)C1	94	.	.	/	.	.
CC1(C)CC(=O)N(c2cc(Cl)cc(Cl)c2)C(=O)C1	/	/	/	.	.	.
SMILES	APP 5UTR inh	Ba/F3 V617F tox	BaF3 parental	aSyn 5UTR inh	IEC-6 tox	KLF5 inh
COCCN=c1scc(-c2cccs2)n1/N=C/c1ccc(O)c(O)c1O	.	.	.	67	.	.
Cc1ccn(CCC(=O)N2CCc3ccccc32)n1	/	/	/	.	.	.
Oc1ccc(C=Nc2ccc3ncccc3c2)c(O)c1	.	.	.	.	.	.
CC(C)(C)c1ccc(C(=O)Nc2ccc(CC(=O)O)cc2)o1	/	.	.	110.7	.	.
Cc1ccc(-c2csc3ncnc(N4CCN(Cc5ccccc5)CC4)c23)cc1	/	/	/	.	.	.
O=C(c1ccc(-c2nc3ccccc3s2)s1)N1CCOCC1	.	.	.	100.4	.	.
COc1ccc(C(=O)Nn2c(SCC(=O)NCC3CCCO3)nc3ccccc3c2=O)cc1 (centres undefined)	.	.	.	87	.	.
O=c1cc(CSc2ccc(Cl)cc2)nc(-c2ccccc2)[nH]1	.	.	.	.	.	.
CCCOC(=O)c1ccc(NC(=O)COC)cc1	.	.	.	.	.	.
COc1cc(C(=O)NNC(=O)c2ccccc2Br)ccc1OCC(=O)N1CCOCC1	/	/	/	.	/	/
Cc1ccccc1C(=O)Nc1ccnn1C1CCN(C2CCSCC2)CC1	/	/	/	.	.	.
CCOC(=O)c1c(C)n(-c2ccc(C)cc2)c2ccc(OCC(O)CNCC3CCCO3)cc12 (centres undefined)	.	.	.	75	.	.
Cc1cccc(C)c1N=Nc1c(C)cc(O)cc1C	/	/	/	.	.	.
CC1C(=O)N2CCCc3cc(S(=O)(=O)NCc4ccccc4Cl)cc1c32 (centres undefined)	/	/	/	.	.	.
CC(C)C(=O)NCCCc1ccccc1	.	.	.	.	.	.
CC(Sc1nnc(N)s1)C(=O)NC1CCCCC1C (centres undefined)	/	/	/	.	/	/
Cc1sc2ncnc(Sc3nnnn3-c3ccccc3)c2c1C	.	.	.	.	.	.
CCN(Cc1ccccc1)c1ccc(/C=N/NC(=S)NC(C)C)cc1	.	.	.	.	.	.
CC(C)CCOC(=O)C[N+](C)(C)CCOC1CC2CCC1(C)C2(C)C (centres undefined)	.	90	76	.	.	.
CC(=O)c1ccc(OC(C)c2nc3ccccc3s2)cc1 (centres undefined)	/	/	/	.	.	.
CCCC[n+]1ccn(-c2nc3ccccc3nc2[N-]S(=O)(=O)c2ccccc2)c1	.	.	.	.	.	.
COc1ccc(-c2csc(NC(=S)NC(=O)/C=C/c3ccco3)n2)cc1Br	/	.	.	91	.	.
O=C(NC1CCCc2ccccc21)c1ccccc1 (centres undefined)	.	.	.	.	.	.
Clc1ccc(C[n+]2cc(-c3ccccc3)n3c2CCCCC3)c(Cl)c1	.	86	79	.	.	.
COc1ccc2nc(NC(=O)CSc3nccc(C)n3)sc2c1	.	.	.	.	.	.
SMILES	APP 5UTR inh	Ba/F3 V617F tox	BaF3 parental	aSyn 5UTR inh	IEC-6 tox	KLF5 inh
C=CCc1cccc(/C=N/NC(=O)c2ccccc2Br)c1O	.	.	.	.	.	.
O=C(CSc1nnc(COc2cccc3cccnc23)o1)N1CCc2ccccc21	.	.	94	.	.	.
c1ccc2nc(-c3nc4ccccc4[nH]3)ccc2c1	.	.	.	74.4	.	.
CC(C)c1cc(=O)n2[nH]c(N)nc2n1	.	.	.	.	.	.
Clc1ccc(NCc2ccsc2)cc1	/	/	/	.	.	.
C/C(N)=C(/C#N)C(=O)COC(=O)CNS(=O)(=O)c1ccc2ccccc2c1	/	51	60	.	.	.
CC(C)Cn1c(/C=N/Nc2nc3ccccc3[nH]2)nc2ccccc21	71	.	.	.	.	.
COc1ccc(-c2cnnc(N/N=C/c3ccc(-c4ccc([N+](=O)[O-])cc4)o3)n2)cc1	90.3	.	.	/	.	.

Compound activity (PubChem BioAssay)
